Data as given in the supplement of paper PMC6555819.

Tested on: RARb homodimer (NR concentration 270 nM)
Assay: PBM binding z-score (relative to random genomic background probes); higher = stronger binding; sequences stand for … in GC…GCGATTGACAGCGTAGAATGAAGG
How it was run: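 On custom Agilent 4×180K arrays, double-stranded probes with 34-nt variable regions carried direct-repeat seeds, single-nucleotide variants, half-site ablations or random human genomic background. Ligand-free nuclear receptor dimers were applied for 1 h, and binding was read with antibodies against each partner (one per run). Binding z-scores come from regression-normalized fluorescence, with the random background probes as reference.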

In order of rising PBM binding z-score:
1. CAGCCTAGGTCTGGGCCAGTATAGGAGGAACGTT  -0.496
2. TAGCCTAGGACATTGGGCCAGTATAGTACGCATC  -0.251
3. CCAGACAGGTGTAAGGTAACTCAGTCTGGTACGC  -0.201
4. CCGACTGGGGCATAATGTTACCATAAGCCAGCCC  -0.153
5. CTCGAAAGATCGGTTGAGGTGAGTATACGGATAA  -0.106
6. ACAGACAGGTGAGTGAAGGTAACTCCGCTGGACG  0.202
7. GCGACTGGGGCATCAGCATGTTACCATAACTTAA  0.222
8. ACAGACAGGAGATGAAGGTAACTCAGGCTATCAT  0.465
9. TCGAGTAGGTTAGTCGGGGCATTCACCCAACATA  0.552
10. ATCTCTAGGTGAGACTCAGTTCAGTGAAGAACGC  0.564
11. TCTGCTAGGTTAACGATGGTCAGCTAATCTGCTA  0.605
12. ATCGAAAGGACGAAGGTGAGTATACCCACCCGAA  0.646
13. AGAATCAGGTTATACGTAGATCAGGGAAGAAAGT  0.65
14. GGAACGAGGGCAAATTTGATAGCATCTGTCGACG  0.969
15. CGAACTAGGTTATTGACAGGACAGTGAATAGTAA  0.991
16. ATCTCTAGGTAAGTCTCAGTTCAGTGAAGAACGC  1.02
17. TCGAGTAGGTTAGGGGCATGCAGAATGGCGTCGA  1.07
18. CCGACTGGGGCAAAGGTTACTATACTCAGTACGA  1.74
19. AGCTCTAGGTAACAAGTTCAGTGAAAGAGAGGAC  1.92
20. ATCTTTAGGTAACAAGTTCAGTGAAAGAGAGGAC  2.04
21. CGTCCAAGGTCTGCAGGTCAGTGAAAGCGACGTG  2.06
22. ACTAGCAGGCCAATTTTGGGTCACTCAAACAAAG  2.11
23. CAGCCCAGGTCAGGGCCAGTATAGGAGGAACGTT  2.54
24. TAGCCTAGGTCATTGGGCCAGAATAGTACGCATC  2.6
25. CGTGCTAGGTCAATGGTCAGCTAAAGCAGCTCGC  2.95
26. CCTGCTAGGTCAATGGTCAGCTACAGCAGCTCGC  2.95
27. CGTCCAAGGTTAGCAGGTCAGTGAAAGCGACGTG  3.14
28. CCTTCCGGGTCACTGACAGGTTATAGCATTTGGA  3.23
29. ATCGAAAGGTCGCGAGGTGAGTATACAGAAAGGC  3.4
30. TATACAGGGTCAACGGCCAGAGTACGAATGTCGA  3.43
31. GGTTACGGGTCAAAGGTTATAGCATGAATAGAAT  3.44
32. CCTACCGGGCCAAGGTCATTGATCAGTCAAAGCA  3.48
33. GATCCAGGGTCAAGGCCAGAGTACGCGTATTGAT  3.61
34. CGTCCAAGGTCAAAGATCAGTGAAGAGATGACGG  3.86
35. TGTCAAAGTTCAAAGGTAACGTGAGTATCCACAC  4.01
36. CGTCCAAGTTCAAGGTCAGTGAAAGAGACTCGAA  4.11
37. CCTATTGGGCCATTCAGAGGTCATTGATCATATG  4.13
38. CGTACTGGGCCATTCAGAGGTCATTGATCATATG  4.23
39. CGTCCAAGGTCACTGCTAGGTCAGTGAAAGCATT  4.78
40. CAAACTAGGTCACGAAAGGTCATAGTCGAATGAC  5.66
